Compound activity from PubChem.
Rows were chosen to be rich in hits. Some 0.93% of all compounds tested hit in one or more screens of this group.
TRPML1 inh = human mucolipin-1 channel inhibition; TRPML1-inducible cells, Ca2+ dye fluorescence, FDSS; hits give low values; inhibition of EC80 agonist-evoked calcium signal; activity change, negative = inhibition, % (concentration not given with the values); actives 0.02% (n = 390,000); in the data active = activity change below about -50%; inconclusive = between about -30% and that limit;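 also: stimulus is agonist 54-4 at its EC80 concentration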
Target sequence (Q9GZU1 whole entry, looked up): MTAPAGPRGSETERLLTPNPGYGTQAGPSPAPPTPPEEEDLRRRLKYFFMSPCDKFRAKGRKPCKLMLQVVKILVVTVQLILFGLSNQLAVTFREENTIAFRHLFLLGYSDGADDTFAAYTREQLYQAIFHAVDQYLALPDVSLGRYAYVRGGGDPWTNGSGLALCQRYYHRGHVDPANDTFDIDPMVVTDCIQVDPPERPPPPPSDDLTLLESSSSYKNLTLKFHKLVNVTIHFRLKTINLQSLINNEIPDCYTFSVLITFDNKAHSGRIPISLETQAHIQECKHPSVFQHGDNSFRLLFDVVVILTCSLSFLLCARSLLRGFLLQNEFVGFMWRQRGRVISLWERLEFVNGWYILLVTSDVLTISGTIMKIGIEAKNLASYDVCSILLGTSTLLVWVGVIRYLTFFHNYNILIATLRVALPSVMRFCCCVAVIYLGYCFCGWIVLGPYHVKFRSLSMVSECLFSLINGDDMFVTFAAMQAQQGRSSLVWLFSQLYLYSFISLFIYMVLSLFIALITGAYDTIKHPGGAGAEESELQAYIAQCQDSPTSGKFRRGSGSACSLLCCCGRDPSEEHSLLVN
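Tet-induced TRPML1-DL cells loaded with Ca8 no-wash calcium dye were read kinetically on FDSS. Compound addition was followed by EC80 agonist 54-4 (4 uM final); inhibition was read over 110 s.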
TRHR agonist = agonists of human TRH receptor. TRHR cells, calcium flux fluo-8, FDSS agonist mode. actives 0.18% (n = 360,000). P34981. activation, % at 2 µM; in the data active = activation above about 30%
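Agonist-mode FDSS calcium read (Ex 480/Em 530, 1 s cycles) in 1536-well TRHR cells with fluo-8 dye, after 10-cycle baseline and 23 nL compound addition; TRH at EC20 (10 nM final) added afterwards for the enhancer phase.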
TRHR enhancer = allosteric enhancers of human TRH receptor; enhancement, % at 2 µM; P34981; actives 0.66% (n = 360,000); TRHR cells, fluo-8 calcium fluorescence, EC20 TRH enhancement; in the data active = enhancement above about 30%
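TRHR-expressing cells loaded with fluo-8 calcium dye were read kinetically (ex 480/em 530) during compound addition, then stimulated with an EC20 of TRH (10 nM final). Enhancement of the Gq-mediated intracellular calcium response was scored.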
TRPML1 ag = activates the human TRPML1 channel. Q9GZU1. TRPML1-expressing cells, Ca2+ dye fluorescence, FDSS. activation, % (concentration not given with the values). actives 0.12% (n = 410,000); in the data active = activation above about 50%; inconclusive = mostly about 30% to 49%
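TRPML1-DL cells, Tet-induced overnight (~16 h, 37 degrees C), loaded 45-90 min at room temperature with Ca8 no-wash calcium dye plus quencher. FDSS fluorescence: 10 s baseline, compound pin-transfer, 110 s agonist read, then EC80 54-4 (4uM final) and 110 s antagonist read.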
HEK293 tox = cytotoxicity in counter-screen for GLP-1R inverse agonists. AID 624418. HEK293 cAMP-luciferase reporter cells, luminescence, 24 h. Potency, µM (highest dose often 38.3 µM), actives largely listed as inhibitors. actives 0.13% (n = 410,000);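 also: loss of luciferase light is scored as toxicity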
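Cells in DMEM/10% Nu serum/1% pen-strep, 1536-well format. Pre-incubated 12 h, dosed with 23 nL compound, incubated a further 24 h. Luciferase detection, 12 min at room temp, luminescence.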
PTHR1 agonist = agonists of human PTHR1 parathyroid hormone receptor | HEK293 GP2 PTHR1 cells, GloSensor cAMP luminescence, 1 h | actives 0.075% (n = 410,000) | Q03431 | Potency, µM (titrated, usually from 115 µM), hits mostly activators | AID 743266; also: nearly all actives have a fitted effect of over 55% in size
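HEK-293-derived GP2 cells expressing PTHR1 and a GloSensor cAMP reporter, 3,000/well, plated overnight, given luciferin plus IBMX (each 0.5 mM as added) for 1 h at 37 °C, then compound for 1 h at 37 °C. Luminescence was read after 15 min at room temperature.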
Hits are given with their value; - = inactive; ? = inconclusive; . = no result given; ! = a repeat was not active; [ ] = remark or other dose. Unless noted, calls follow the shape of the dose curve; as a rule, active = well fitted curve in the direction sought with a large enough effect; inconclusive = small, poorly fitted or top-dose-only effect, or another doubt; inactive = no such curve, though single readings can be large; an effect the other way counts as inactive or inconclusive.

SMILES	TRPML1 inh	TRHR agonist	TRHR enhancer	TRPML1 ag	HEK293 tox	PTHR1 agonist
Cc1nnc2ccc(-c3cccc(NS(=O)(=O)c4ccccc4[N+](=O)[O-])c3)nn12	-	-	-	-	-	-
Cc1ccsc1C(=O)NNC(=O)Nc1ccc(Cl)c(Cl)c1	-	-	39	-	-	-
CC(C)NS(=O)(=O)c1ccc(NC(=O)C(C)OC(=O)CCCOc2ccccc2)cc1 (centres undefined)	-	-	30.2	-	-	-
O=S(=O)(c1ccc2c(c1)OCCO2)N1CCN(S(=O)(=O)c2ccc(Cl)cc2F)CC1	.	-	-	.	.	.
Cc1ccc(C(c2nnnn2C(C)(C)C)N(Cc2ccco2)Cc2cccs2)cc1 (centres undefined)	-	-	-	60	-	-
CCOc1ccc(CN2CCN(C3CCSCC3)CC2CCO)cc1 (centres undefined)	-	-	40.7	-	-	-
O=C(O)c1ccccc1-c1c2cc(I)c(=O)c(I)c-2oc2c(I)c(O)c(I)cc12	-90	.	.	177	?	-
N#Cc1c(-c2c(Cl)cccc2Cl)noc1/C=C/Nc1ccc(C(=O)O)cc1	-	-	-	-	-	-
Cc1ccc(C)c(-c2nc(Cn3c(=O)cc(-c4ccccc4)c4c(C)nn(C)c43)c(C)o2)c1	-	32	-	-	-	-
Nc1c(C=C2C=CC(=O)C=C2)c(=O)nc2sc(CC(=O)N3CCOCC3)nn12	-	-	-	-	-	-
C=CCNC(=S)N/N=C/c1ccc(C)c([N+](=O)[O-])c1	-	-	-	-	7.9µM	-
COc1ccc(-c2ccc(C(C)=O)cc2)cc1C1C2C=CCCC2(C)C(=O)N1Cc1ccccc1 (centres undefined)	-	.	.	-	.	.
Cc1cc2[nH]c3c(=O)n(Cc4ccccc4F)ncc3c2s1	.	-	-	.	.	.
COc1ccccc1CNC(=O)C1CCCC1	-	-	-	-	-	-
CCCN1CNc2c(c(=O)[nH]c(=S)n2CCc2cc(Cl)cc(Cl)c2)C1	.	.	.	-	.	.
CN1/C(=C\C=C2/SC(=S)NC2=O)C(C)(C)c2ccccc21	-	83	-	85	?	-
CCCCCCCn1ccc(O)c(CC(=O)OC)c1=O	-	-	-	-	-	50.1µM
O=C(CSc1nnc2n(C3CCCC3)c(=O)c3ccccc3n12)N1CCCCCC1	-	-	-	-	?	-
O=C(C[n+]1ccccc1Cl)c1ccc(Br)cc1	.	.	.	-	.	.
CCc1ccc(NC(=O)CCS(=O)(=O)c2ccc3c(c2)n(C)c(=O)c(=O)n3C)cc1	-	-	-	-	-	-
CN(C)C(=S)NCc1ccccc1	-	-	38	-	-	-
CCCCC(C(=O)N/N=C/c1ccccn1)C(=O)N/N=C/c1ccccn1	-	-	35.0	-	-	-
O=S(=O)(c1ccc(Cl)cc1)c1nc(-c2cccc(Br)c2)oc1NCc1ccccc1	-	-	30.8	-	-	-
Cn1c(CCN2CCN(c3ccccc3)CC2)nc2cc(NC(=O)c3ccco3)ccc21	-	-	33.4	-	-	-
Cc1cc(C)nc(-n2nc(C)c(Br)c2Nc2ccc(Br)cc2)n1	-	-	-	-	5.62µM	-
SMILES	TRPML1 inh	TRHR agonist	TRHR enhancer	TRPML1 ag	HEK293 tox	PTHR1 agonist
COc1ccccc1Oc1coc2c(CN3CCOCC3)c(O)ccc2c1=O	-	-	36.8	-	-	-
COc1cc(/C=C2\SC(=O)N(CC(=O)Nc3ccccc3F)C2=O)cc(Cl)c1O	-	101	-	?	-	-
COC(=O)c1cc(NCc2cccs2)ccc1N1CCOCC1	-	-	-	-	-	-
CC(C)C[C@H]1CN=C(Nc2ccccc2)N1CCc1ccc(F)cc1	-	39	-	?	-	-
CCc1ccccc1NC(=O)CSc1nnc(C2CC2)n1CC1CCCO1 (centres undefined)	-	-	30.8	-	-	-
COc1ccc(Nc2nc(N)c([N+](=O)[O-])c(N3CCCC3)n2)cc1	-	-	-	-	-	-
COc1ccccc1C(=O)N1N=C(c2ccc(NS(C)(=O)=O)cc2)CC1c1cccs1 (centres undefined)	-	-	34.4	-	-	-
Cc1cc(C)n(-c2nc(NCC(C)O)c3c4c(sc3n2)COC(C)(C)C4)n1 (centres undefined)	-	-	-	-	?	-
O=C(c1cccc(F)c1)N1CCCc2ccccc21	-	-	-	-	-	-
CCOC(=O)c1ccc(NC(=O)c2c(NCc3cccs3)sc3c2CCCCC3)cc1	-	-	-	-	-	-
Cc1ccc(N(C(=O)Cn2nnc(-c3ccc(F)cc3)n2)C(C(=O)NC(C)(C)C)c2ccncc2)cc1 (centres undefined)	-	-	-	-	-	44.7µM
Nc1ccc2nc(-c3ccccc3)c(-c3ccccc3)nc2c1	-	32.2	-	-	-	-
Cc1sc2ccccc2[n+]1CCCC[n+]1c(C)sc2ccccc21	.	.	.	-	.	.
Cc1cc(C)n(-c2nnc(Cl)c3ccccc23)n1	-	-	-	-	-	-
C[C@@H]1[C@H](c2ccccc2)OCCS(=O)(=O)N1Cc1cccc(C(F)(F)F)c1	.	.	.	-	.	.
COc1ccc(CCNC(=O)c2cnn3c2NC(=C2CC2)C=C3C(F)F)cc1OC	.	.	.	-	.	.
COc1cc(/C=C2/SC(=S)N(CC3CCCO3)C2=O)ccc1O (centres undefined)	-	64	-	?	?	-
CCN1CCN(c2ccc(NC(=O)c3ccc([N+](=O)[O-])o3)cc2Cl)CC1	-	-	-	-	5.62µM	-
COc1ccc(-n2[nH]c(C)cc2=O)cc1	-	-	33	-	-	-
CC(Sc1nnc(COc2ccc3ccccc3c2)n1C)C(=O)O (centres undefined)	-	-	-	-	-	-
Cc1ccc(S(=O)(=O)/N=C2/NC(=O)/C(=C/c3cc([N+](=O)[O-])ccc3O)S2)cc1	-	-	-	67.3	-	?
O/N=C(\Cc1cscn1)c1ccc(O)cc1O	-	-	-	-	-	-
O=C(Nc1ccc(F)c(F)c1)c1cnn2c1NC(=C1CC1)C=C2C(F)(F)F	.	.	.	-	.	.
